Measurements published in PubChem BioAssay AID1508600 (Functional Genomics Laboratory (NCATS/FGL), 2020).
About 3,700 (7%) of roughly 53,000 sequences were called active. This excerpt belongs to a sample that is enriched for actives. Unmarked numbers belong to inactive results.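 The calls were made as follows: active = gene knockdowns whose robust z-score for IL-1 alpha signal is at least 2 or at most -2, so actives lie on both sides; inactive = the rest.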

Test: Components of the Cytosolic LPS Sensing Pathway: Gene Identification via Genome-wide siRNA Screen;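 also: robust z of the log signal after scaling to non-targeting control siRNA wells of the plate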
Settings: RAW264.7 macrophages, IL-1a HTRF, actives lie on both sides, screened at 100 nM (by protocol), cells primed 5 h with Pam3CSK4 first
How it was run: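 Using IL-1a HTRF as read-out, the screen measured release from RAW264.7 cells after 48h siRNA knockdown (100 nM), 5 h Pam3CSK4 priming and 24 h cytosolic LipidA. Values were expressed relative to negative-control wells as robust z-scores.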

**Q.** With CCCGGAAUGUUUAGUAUCGTT against Fermt1 as the sequence, how does the z-score read?
**A.** -1.25

**Q.** Which z-score does the source give for CCCAGCAUGGAUCAAGCACTT against Krt73 here?
**A.** 0.864

**Q.** With GGAAUAAAGCUCAUCUACGTT against Slc43a2 as the sequence, how does the z-score read?
**A.** 2.09 (active)

**Q.** Which z-score does the source give for CCCUUGCUUGCUAAGAUUUTT against Scyl3 here?
**A.** -0.684

**Q.** With GGUCCUACAUCUCCUUCGATT against Cars as the sequence, how does the z-score read?
**A.** -0.194

**Q.** Which z-score does the source give for GCUUUAGAACAGAGGGUUATT against Scd4 here?
**A.** 0.989

**Q.** With “CCCUGAGAAGGAUGCGAAATT against Mgat4b” as the sequence, how does the z-score read?
**A.** 0.44

**Q.** For GGACUCAAAACCAUUUACATT against Dram1, which z-score is on record?
**A.** -1.13

**Q.** Which z-score does the source give for GGAGAGCAAAUUAAGUUCATT against Erc1 here?
**A.** 1.01

**Q.** Which z-score does the source give for CCACUUCUACAUACUUAAUTT against Plau here?
**A.** 0.62

**Q.** Which z-score does the source give for GGAGCAUCAUUAUUCUGCATT against Gm527 here?
**A.** -0.0903

**Q.** For GGUACCGUCAGUUGUCCUATT against Rnf4, which z-score is on record?
**A.** -1.86

**Q.** With GGCUGAAAUAAAACAAGAATT against Use1 as the sequence, how does the z-score read?
**A.** -0.778

**Q.** Which z-score does the source give for GAGAAACUAUGGCUGAAAATT against Klk1 here?
**A.** 0.439

**Q.** Which z-score does the source give for GGAAAAAAAAGUCUUCCUATT against Ttll6 here?
**A.** -0.0777

**Q.** With GGAGUGGACUCACGUCUAATT against Med23 as the sequence, how does the z-score read?
**A.** 0.717

**Q.** With GGUGUUCAAAAAGUUUAACTT against Zswim1 as the sequence, how does the z-score read?
**A.** 1.02

**Q.** For GGGAGUAAAGAAAAUGUUATT against Atxn2, which z-score is on record?
**A.** -0.112

**Q.** Which z-score does the source give for GGUUCUAAAUCAGAAGUGCTT against Tyw5 here?
**A.** -2.08 (active)

**Q.** Which z-score does the source give for “GGUGCAUUUAUGUAUUUCCTT against Olfr916” here?
**A.** -1.76

**Q.** For GGUUAACGGAUCAACAUUUTT against Ube2d2a, which z-score is on record?
**A.** 1.71

**Q.** For GCAUGUGACCUCGUCUUGCTT against Apbb2, which z-score is on record?
**A.** -1.04

**Q.** Which z-score does the source give for GGUAAGGAAAACAAAUAUGTT against En1 here?
**A.** 2.13 (active)

**Q.** For GGCAAAGCUGUCUUAGAGGTT against Mettl23, which z-score is on record?
**A.** -1.35

**Q.** Which z-score does the source give for GGUGCUAAAGGACAUAGGUTT against Tmem177 here?
**A.** 3.27 (active)

**Q.** Which z-score does the source give for GGAAGAGGAAGAAAAAAAGTT against Iqcf4 here?
**A.** -0.411

**Q.** Which z-score does the source give for CCGCAUUUCAGACAUAGGCTT against Olfr248 here?
**A.** -0.729

**Q.** For CCAGGAUCAAAGAACUUAUTT against Olfr1424, which z-score is on record?
**A.** -3.39 (active)

**Q.** Which z-score does the source give for GCUAAGGCUUGGAAUGACATT against Maged1 here?
**A.** -0.105

**Q.** With GGGAAUCAACGCAAAGUUGTT against Pcdhga5 as the sequence, how does the z-score read?
**A.** -0.00294

**Q.** With GCUUCGACAAAAGAAGAUGTT against Ccdc174 as the sequence, how does the z-score read?
**A.** -0.373

**Q.** Which z-score does the source give for GGACCUCCACCGUUACUACTT against Sgsh here?
**A.** 0.367

**Q.** With GGCCAAGGAAAUAUCAAUGTT against Alg14 as the sequence, how does the z-score read?
**A.** 2.69 (active)

**Q.** Which z-score does the source give for GGAUUUUACAGUUUUUGGATT against Pccb here?
**A.** 1.01

**Q.** For CCAAAUUAUCACCCUGUUCTT against Olfr763, which z-score is on record?
**A.** -0.0232

**Q.** For GCAGAGACUCCAAAGCUCATT against Chd4, which z-score is on record?
**A.** -2 (active)

**Q.** For CCUCUCCAACAACCAACUATT against Lrrc47, which z-score is on record?
**A.** -0.27

**Q.** Which z-score does the source give for GGGAGAACACAUCUACUGATT against Slamf6 here?
**A.** -1.17

**Q.** With GGUCAUCAUGAGCCCAUGUTT against Olfr1341 as the sequence, how does the z-score read?
**A.** -1.72

**Q.** Which z-score does the source give for GGCCAAGCUAUAAGAAAUGTT against Cntnap2 here?
**A.** 0.201

**Q.** With GGUAGUGGCUUGAACAGGUTT against Vmn1r201 as the sequence, how does the z-score read?
**A.** 0.115

**Q.** Which z-score does the source give for GCCUUAAGAGAUGUAUUUCTT against Vmn1r33 here?
**A.** -0.042

**Q.** With GCUAAUGGUCCAUUGAUAUTT against Btn2a2 as the sequence, how does the z-score read?
**A.** 0.229

**Q.** Which z-score does the source give for GGAAGGACAGACAGACAAGTT against Pxt1 here?
**A.** 0.165

**Q.** For GGUCUGAUACCUCAUUCCATT against Il22ra2, which z-score is on record?
**A.** -1.21

**Q.** For CCUACUGGUUGAAAAUAUUTT against Tceanc2, which z-score is on record?
**A.** 1.16

**Q.** For CCUUCUCCUCGUGCAAGUATT against Cort, which z-score is on record?
**A.** 2.05 (active)

**Q.** Which z-score does the source give for GGGAGUUAUAUUAGUCUAUTT against Rab18 here?
**A.** 0.436

**Q.** For GGUAUAGCAAUUUCUACAATT against Chrna2, which z-score is on record?
**A.** -0.174

**Q.** Which z-score does the source give for CGGGCAUGAUGAAUCGAUGTT against Ldhd here?
**A.** 1.83

**Q.** Which z-score does the source give for GGUGAUUUCUAUCGAUUUUTT against Dhrs9 here?
**A.** 0.144

**Q.** For GCCCAAGCUUUUAUCAAGATT against Frmd4b, which z-score is on record?
**A.** 1.48

**Q.** With GGACACACUCUACUUCCCATT against Mrgprg as the sequence, how does the z-score read?
**A.** -0.196

**Q.** Which z-score does the source give for CCAUUGAAUCAGUUGAAGUTT against Slc5a7 here?
**A.** 1.21

**Q.** For GGAAAAGCUCAAUGUCCUCTT against Tex13b, which z-score is on record?
**A.** -0.141

**Q.** With GCUAUAUGUACCCUAGCCATT against H2aj as the sequence, how does the z-score read?
**A.** 2.26 (active)

**Q.** Which z-score does the source give for CCUAUAAAUGUCCUUAGUCTT against Ccdc115 here?
**A.** 0.127

**Q.** For GCGGCAAGAUUAAUAAGUCTT against Mpzl1, which z-score is on record?
**A.** 0.798

**Q.** Which z-score does the source give for GGAGAGAGGAUAAGUCACATT against Jsrp1 here?
**A.** -1.44

**Q.** With GCAAGCGAUGGCACAUAGATT against Ap1g2 as the sequence, how does the z-score read?
**A.** 1.03

**Q.** For GUGGAAAACAAGUGGCGGUTT against Cox7c, which z-score is on record?
**A.** 0.241

**Q.** Which z-score does the source give for CCUUAUAGCAUAAGCUUUATT against Olfr768 here?
**A.** 2.04 (active)

**Q.** Which z-score does the source give for CGUUUCUCAGCAAACUUACTT against Il17a here?
**A.** 0.669

**Q.** For CCAGCCGUAUUACAACUACTT against Bpnt1, which z-score is on record?
**A.** 2.12 (active)

**Q.** For GGAAUACCAGGCCUUCCUUTT against B4galnt1, which z-score is on record?
**A.** -0.886

**Q.** With CCUCGAUUAUAGCAAUACUTT against Slc16a14 as the sequence, how does the z-score read?
**A.** 1.36

**Q.** Which z-score does the source give for GGUGCAGGACCAUUUCCAUTT against Slc10a6 here?
**A.** 3.25 (active)

**Q.** For GAAAUGUCCAUCCAAAAGCTT against Sprr2k, which z-score is on record?
**A.** 0.602
